Screening data deposited in PubChem BioAssay by National Center for Advancing Translational Sciences (NCATS).
TDP1 block: qHTS Assay for Inhibitors of Tyrosyl-DNA Phosphodiesterase (TDP1); Potency, µM (doses to about 130 µM), for inactives: at the highest dose activity change, negative = inhibition, actives largely listed as inhibitors; Tyrosyl-DNA phosphodiesterase 1 (Homo sapiens), Q9NUW8; AID 485290, 2010; recombinant TDP1, AlphaScreen DNA substrate cleavage; 350,000 tested, 0.28% active; note: potency is the fitted concentration of half-maximal effect; % is set by controls: 0 for no effect and ±100 for the full control effect; nearly all actives have a fitted effect of over 40% in size
Target sequence (Q9NUW8 whole entry, looked up): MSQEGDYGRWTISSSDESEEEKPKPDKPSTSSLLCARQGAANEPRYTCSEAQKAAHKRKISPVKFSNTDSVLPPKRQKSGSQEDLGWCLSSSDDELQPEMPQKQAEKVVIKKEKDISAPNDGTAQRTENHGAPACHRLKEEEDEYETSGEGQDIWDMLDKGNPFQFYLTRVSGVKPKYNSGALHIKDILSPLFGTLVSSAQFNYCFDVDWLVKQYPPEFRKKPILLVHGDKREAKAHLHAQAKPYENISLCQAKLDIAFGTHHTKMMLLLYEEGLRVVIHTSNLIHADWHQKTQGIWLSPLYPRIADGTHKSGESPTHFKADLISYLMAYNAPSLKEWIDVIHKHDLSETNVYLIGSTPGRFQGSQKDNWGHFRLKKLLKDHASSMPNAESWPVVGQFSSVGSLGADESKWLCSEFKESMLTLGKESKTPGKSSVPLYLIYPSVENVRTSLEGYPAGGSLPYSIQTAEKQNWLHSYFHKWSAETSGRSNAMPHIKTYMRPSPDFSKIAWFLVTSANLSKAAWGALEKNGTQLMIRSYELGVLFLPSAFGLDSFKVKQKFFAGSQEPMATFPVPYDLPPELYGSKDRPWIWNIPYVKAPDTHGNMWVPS
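Signal: AlphaScreen proximity between streptavidin donor and anti-FITC acceptor beads on intact substrate. Reaction: Tdp1 1 nM, substrate 15 nM final, 5 min RT after 15 min compound preincubation.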
IL1B secr inh: qHTS for Inhibitors of Inflammasome Signaling: IL-1-beta AlphaLISA Primary Screen. AID 743279, 2014. THP-1 LPS/ATP IL-1B secretion, AlphaLISA, 16 h; hits give low values. 360,000 tested, 4.7% active. activity change, % at 57.5 µM; in the data active = activity change below about -50%; inconclusive = mostly about -30% to -49%; note: % is set by controls: 0 for no effect and ±100 for the full control effect
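THP-1 cells pretreated 1 hr with compounds (up to 57.5 uM final), then stimulated with LPS (250 ng/mL final) plus ATP (1.25 mM final); secreted IL-1B measured by AlphaLISA after 16 hr, decreased signal indicating inhibition.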
TGFb SMAD3 inh: qHTS for Inhibitors of TGF-b. HepG2 CAGA-GFP TGF-b/SMAD3 reporter, GFP fluorescence, 18 h; TGF-beta stimulated, 500 pg/mL final. Potency, µM (highest dose often 46.1 µM), without a hit: at the top dose activity, negative = inhibition, hits mostly inhibitors. 410,000 tested, 1.2% active. AID 588855, 2011; note: potency is the fitted concentration of half-maximal effect; % is set by controls: 0 for no effect and ±100 for the full control effect; nearly all actives have a fitted effect of over 65% in size
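Read-out: total well GFP (ex488/em500-530) summed from mean per-cell fluorescence. Cells: HEPG2 CAGA-GFP, 1% FBS DMEM, 18 h at 37 degrees C with 500 pg/mL final TGF-beta. Unstimulated wells served as the full-inhibition control; stimulated DMSO wells = 0%.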
DT40 TDP1 CPT: qHTS for Inhibitors of human tyrosyl-DNA phosphodiesterase 1 (TDP1): qHTS in cells in presence of CPT | AID 686979, 2013 | Potency, µM (series often up to 46.2 µM), for the others: at the highest dose activity change, negative = growth inhibition, most hits filed as inhibitors | 420,000 tested, 12% active | chicken DT40 Tdp1-/-;hTDP1 cells + 20 nM CPT, ATP luminescence, 48 h; note: potency is the fitted concentration of half-maximal effect; % is set by controls: 0 for no effect and ±100 for the full control effect; nearly all actives have a fitted effect of over 55% in size
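Chicken DT40 Tdp1-/- cells stably complemented with human TDP1 were seeded at 400 cells/well in medium containing 20 nM camptothecin, exposed to pin-transferred compounds, and grown at 37 °C for at least 48 hr. Viability was read as ATP luminescence.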
TDP1 cell noCPT: qHTS for Inhibitors of human tyrosyl-DNA phosphodiesterase 1 (TDP1): qHTS in cells in absence of CPT; Potency, µM (highest dose often 46.2 µM), for the others: top-dose activity change, negative = growth inhibition, most hits filed as inhibitors; DT40 Tdp1-/- hTDP1 cells, no CPT, ATP luminescence, 48 h; AID 686978, 2013; 420,000 tested, 15% active; note: potency is the fitted concentration of half-maximal effect; % is set by controls: 0 for no effect and ±100 for the full control effect; nearly all actives have a fitted effect of over 55% in size
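Growth kinetics read by CellTiter-Glo luminescence after ≥48 hr at 37 °C. Cells: DT40 Tdp1-/- stably carrying human TDP1, 400 per well, compound exposure in the absence of CPT (DMSO vehicle).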
HepG2 viability: qHTS for Inhibitors of TGF-b: Cytotox Counterscreen | Potency, µM (highest dose often 46.1 µM), without a hit: top-dose activity change, negative = cytotoxicity, hits mostly cytotoxic | AID 588856, 2011 | 410,000 tested, 0.76% active | HepG2 CAGA-GFP viability, ATP luminescence, 18 h; note: potency is the fitted concentration of half-maximal effect
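CellTiter-Glo luminescence gave cytotoxicity after 18 hours at 37 degrees C. The cells were HepG2 CAGA-GFP in 1% FBS DMEM, stimulated with 500 pg/mL TGF-beta after compound addition. %Activity was normalised to no-cell wells (complete cell-killing) and DMSO (no toxicity), and curves were fitted and classified.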
* hit, by the source's call; ? = inconclusive; . = not tested or not shown; ! = not active in a repeat; [ ] = another dose, or the depositor's remark. Shown are actives, neighbours in structure and some others; about 19% of the full set was active somewhere. Unless noted, calls come from the whole dose curve; as a rule, active = well fitted curve in the direction sought with a large enough effect; inconclusive = small, poorly fitted or top-dose-only effect, or another doubt; inactive = no such curve, though single readings can be large; an effect the other way counts as inactive or inconclusive.

SMILES	TDP1 block	IL1B secr inh	TGFb SMAD3 inh	DT40 TDP1 CPT	TDP1 cell noCPT	HepG2 viability
CN(Cc1ccccc1)c1ccc2cc(S(=O)(=O)N3CCCCC3)ccc2n1	5%	.	-9%	10µM*	9.2µM*	-14%
CC(C)c1ccc(C(=O)Nc2ccc(CN3CCOCC3)cc2)cc1	.	-55*	-7%	?	?	-22%
CC(=O)CSc1ccc(-c2nc3cc(C)c(C)cc3[nH]2)cn1	3%	-82*	?	?	?	-22%
COC(=O)[C@@H](CC(C)C)N(Cc1ccccc1)S(=O)(=O)N(Cc1ccccc1)[C@@H](CC(C)C)C(=O)OC	0%	14	5%	21µM*	11µM*!	4%
O=C(Nc1cccc(S(=O)(=O)N2CCCC2)c1)c1cc(S(=O)(=O)N2CCOCC2)ccc1F	.	-1	8%	?	-10%	-3%
CCCc1cc(=O)[nH]c(SCC(=O)N2CC3(C)CC2CC(C)(C)C3)n1 (stereo unspecified)	3%	0	20%	2%	15%	-1%
CCN(CC(=O)Nc1cc(S(=O)(=O)N2CCCCC2)ccc1C)Cc1ccccc1	-8%	-14	-17%	21µM*	18µM*	4%
Cc1cccc(N2CCN(C(=O)CCNS(=O)(=O)c3ccc4c(c3)CCN4C(=O)C3CC3)CC2C)c1 (stereo unspecified)	3%	.	-1%	5.8µM*	8.2µM*	-20%
CC1(C)C(=O)C2(CCCCC2)C(=O)OC1c1cccn1-c1ccc([N+](=O)[O-])cc1 (stereo unspecified)	2%	4	-14%	?	?	7%
O=C1Nc2ccc(Br)cc2C1=Nc1cccnc1	.	33	0%	12µM*	8.2µM*	-30%
C=C(C)COc1ccc(-c2[nH]ncc2-c2ccc(Br)cc2)c(O)c1	0%	-100*	20µM*	4.6µM*	5.2µM*	-115%
CC(=NNc1nc2ccccc2o1)c1ncccn1	.	-7	?	-115%	13µM*	-37%
Cc1ccc(-c2nnc3ccc(SCC(=O)N4CCc5ccccc54)nn23)cc1	1%	27	6%	-18%	-9%	-1%
Cc1c(Cl)cccc1-n1nc(C)c2c(C)cc(=O)n(CC(=O)N3CCCc4ccccc43)c21	1%	.	-17%	15µM*	4.6µM*	-31%
Cc1ccc(C(=O)Nc2ccc(NC(=O)c3cccs3)cc2)cc1C	3%[12.3 µM]	.	2%	5%	-3%	4%
O=C(Cn1c(=O)nc(-c2ccccc2F)c2cc(Cl)ccc21)Nc1ccccc1C(F)(F)F	-6%	.	23%	-28%	?	2%
CC(C)(C)c1ccc(CN2C3=NCCCN3c3ccccc32)cc1	0%	-54*	?	7.3µM*	7.3µM*	16µM*
CC(O)[C@H]1CNC(=O)C(=O)N1CCc1cccc2ccccc12 (stereo partly specified)	-1%	21	5%	-1%	-10%	5%
O=S(=O)(Nc1cnc2ccccc2c1)N1CCCCCC1	7%	23	-5%	21µM*	13µM*	10%
O=C1NC(=S)NC(=O)C1=Cc1ccccc1C(=O)O	.	-4	24%	15%	0%	4%
OCCN1CCN(C(c2cccs2)c2ccc3cccnc3c2O)CC1 (stereo unspecified)	7.1µM*	.	.	.	.	.
Cc1cc(NC(=O)COc2c(C)cccc2C)no1	.	-1	-12%	?	1%	1%
C=CCOC(=O)/C(=C/c1cccc2ccccc12)NC(=O)c1ccccc1	-8%	-10	-3%	29µM*	23µM*	-3%
CN(NC(=O)Nc1ccccc1)c1cnn(C)c(=O)c1Cl	2%	0	?	?	-56%	-8%
Cc1ccc(S(=O)(=O)Oc2ccccc2/C=N/NC(N)=S)cc1	12%	16	-18%	4.1µM*	6.5µM*	-53%
SMILES	TDP1 block	IL1B secr inh	TGFb SMAD3 inh	DT40 TDP1 CPT	TDP1 cell noCPT	HepG2 viability
Oc1ccc(CCc2c(F)cccc2F)c2cccnc12	0%	.	.	.	.	.
O=C(O)/C=C/C(=O)c1c(-c2ccccc2)[nH]c2ccccc12	3%	9	13µM*	?	?	-2%
O=C(Nc1ccc2c(c1)OCO2)c1n[nH]c(=O)c2ccccc12	1%	0	-8%	-17%	-1%	-2%
Cc1ccc(NC(=O)CSc2nc3ccc(NC(=O)COc4ccc(C)cc4)cc3s2)cc1	-2%	.	-2%	10µM*	18µM*	-14%
N[C@@H](CCC(=O)N[C@@H](CS)C(=O)NCC(=O)O)C(=O)O	.	.	.	?	-15%	.
Cn1c(=O)c2c(nc(CN3CCN(c4ccc(F)cc4)CC3)n2Cc2ccccc2F)n(C)c1=O	1%	2	-11%	10µM*	8.2µM*	1%
CCCCn1c(N)c(N(CCC(C)C)C(=O)c2c(C)noc2C)c(=O)[nH]c1=O	-11%	4	0%	4%	-22%	-9%
CCn1cc(/C=C/C(=O)c2ccc(O)cc2)c(C)n1	7%	-81*	3%	1%	0%	5%
COc1ccc(-c2nc3c(c4nnc(SC(C)C(=O)Nc5ccccc5)n24)COC(C)(C)C3)cc1 (stereo unspecified)	2%	9	-1%	0%	-3%	-10%
Cc1cccc(NS(=O)(=O)c2ccc(C(=O)NCC(c3ccco3)N3CCCCC3)cc2)c1C (stereo unspecified)	-7%	?	-16%	?	23µM*	-1%
O=C(c1ccc(COc2ccccc2Cl)o1)N1N=C(C(F)F)CC1(O)C(F)F (stereo unspecified)	3%	?	?	23µM*	16µM*	-65%
